Screening data from PubChem.
UbGFP stabilizer = proteasome inhibitors stabilizing ubiquitin-GFP reporter. Ubiquitin-GFP reporter cells, proteasome inhibition, GFP fluorescence; response scale: untreated = 0%, 10 µM MG-132 = 100%. Potency, µM (doses to about 45.9 µM), inactives show at the top dose activation (GFP accumulation), hits mostly activators. 67,000 tested, under 10 active; active = well fitted activation curve with a large enough effect, not every such curve was filed as active; inconclusive = small, poorly fitted or top-dose-only effect, or another doubt; inactive = no such curve, though single readings can be large or run the other way; note: potency is the fitted concentration of half-maximal effect
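Reporter cells (U2OS, ubiquitin-G76V-GFP fusion) are plated overnight, then treated 4 hr at 37 °C with compound titrations from 46 uM down to 2.9 nM. Activity is scaled against untreated cells and 10 uM MG-132.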
Epigenetic mod = epigenetic modulators derepressing GFP locus in mouse cells; mouse C127i GFP locus derepression, cytometry, 30 h; Potency, µM (series often up to 46.1 µM), without a hit: top-dose GFP derepression (activation); 68,000 tested, 0.09% active; AID 597; note: % of control where 0% means no effect
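Murine C127i mammary cells carrying a silenced, stably integrated CMV-driven GFP reporter were treated with compound for 30 hours at 37 C. After PBS washes, GFP-positive cells were counted by laser-scanning microplate cytometry.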
HBB splice mod = modulators of hemoglobin beta chain splicing; Potency, µM (top dose mostly 46.1 µM), for inactives: at the highest dose activation, hits mostly activators; 65,000 tested, 0.06% active; AID 925; HBB splicing reporter cell assay, activation; EGFP reporter with mutant IVS2-654 intron; response scale: normalised to 500 nM splice-correcting PNA; note: potency is the fitted concentration of half-maximal effect; 0% is about no effect
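HeLa cells stably expressing EGFP interrupted by mutant beta-globin intron 2 (IVS2-654), 500/well in 2% FCS. Treated with compound for 2 days at 37C. Splicing correction scored as total well GFP intensity (488 nm excitation, 500-520 nm emission); 500 nM antisense PNA served as control.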
Active calls of the source: *; [ ] = remark or other dose. Hits are enriched below; roughly 0.13% of the tested compounds scored in any of these assays. Unless noted, calls come from the whole dose curve; as a rule, active = well fitted curve in the direction sought with a large enough effect; inconclusive = small, poorly fitted or top-dose-only effect, or another doubt; inactive = no such curve, though single readings can be large; an effect the other way counts as inactive or inconclusive.

What do the screens show for `N#CC1=C(SCC(=O)c2ccc(Cl)cc2)NC2=C(C(=O)CCC2)C1c1ccco1` (configuration not stated)?
Epigenetic mod: 10µM*

What do the screens show for `C[C@@H]1O[C@@H](OC[C@@H]2O[C@@H](Oc3c(-c4ccc(O)c(O)c4)oc4cc(O)cc(O)c4c3=O)[C@H](O)[C@H](O)[C@@H]2O)[C@H](O)[C@H](O)[C@@H]1O`?
UbGFP stabilizer: 2.9%; Epigenetic mod: -4.6%[9.22 µM]

What do the screens show for `CN1CCCN(C(=O)c2cc(=O)[nH]c3ccccc23)c2nc3ccccc3nc21`?
UbGFP stabilizer: 2.7%; Epigenetic mod: 2.5%; HBB splice mod: -3.8%

How did Cc1cccc2cc(C#N)c(SCC(=O)N3CC(=O)Nc4ccccc43)nc12 do in these assays?
UbGFP stabilizer: 15.5%; Epigenetic mod: 15.8µM*; HBB splice mod: inconclusive

What do the screens show for `c1ccc(Cn2c(-c3ccco3)nc3nc4ccccc4nc32)cc1`?
UbGFP stabilizer: -9.2%; Epigenetic mod: 2.1%; HBB splice mod: 6.5%[57.5 µM]

How did CC(=O)Oc1ccc(/C=C\C(=O)C[C@@H]2O[C@@H](Oc3cc(OC(C)=O)c4c(c3)O[C@@H](c3ccc(OC(C)=O)cc3)CC4=O)[C@H](OC(C)=O)[C@H](OC(C)=O)[C@@H]2OC(C)=O)cc1 do in these assays?
UbGFP stabilizer: -2.9%; Epigenetic mod: -4.7%[9.22 µM]

What do the screens show for `C[C@@]12C(=O)OC(=O)[C@@]1(C)[C@H]1CC[C@@H]2O1`?
UbGFP stabilizer: 0.0%; Epigenetic mod: -0.2%[9.22 µM]; HBB splice mod: -1.2%

Results for COc1cccc(Cn2c(=O)c(-c3cccs3)nc3cnc(Nc4cccc(OC)c4)nc32)c1 ?
UbGFP stabilizer: 7.1%; Epigenetic mod: -0.3%[9.22 µM]; HBB splice mod: 10µM*

Results for C=C1CC[C@@H](O)C/C1=C/C=C1\CCC[C@]2(C)[C@@H]1CC[C@H]2[C@@H](C)CCCC(C)C ?
UbGFP stabilizer: 0.0%; Epigenetic mod: 2.3%[9.22 µM]

What do the screens show for `O=c1oc2c(CN3CCCCC3)c(O)ccc2cc1-c1nc2ccccc2[nH]1`?
Epigenetic mod: -0.5%; HBB splice mod: 2.5%[0.369 µM]

What do the screens show for `Cc1ccccc1N1C(=O)c2cccc3c(N(C)CCO)ccc(c23)C1=O`?
UbGFP stabilizer: 11.6%; Epigenetic mod: -1.8%; HBB splice mod: 20µM*

What do the screens show for `CCN1C(=S)SC(=O)C1=C1C=C(C)OC(C)=C1`?
UbGFP stabilizer: 0.0%; Epigenetic mod: 27.2%; HBB splice mod: -3.7%

Results for CN1CCN(c2ncc3nc(-c4ccccc4)c(=O)n(Cc4ccc(F)cc4)c3n2)CC1 ?
UbGFP stabilizer: 0.9%; Epigenetic mod: 0.0%[9.22 µM]; HBB splice mod: 0.5%

What do the screens show for `Cc1cccc2cc(C#N)c(SCC(=O)N3CCC(C)CC3)nc12`?
UbGFP stabilizer: -3.8%; Epigenetic mod: -1.9%; HBB splice mod: 0.0%[57.5 µM]

Results for O=C(Nc1nccs1)Oc1ccccc1 ?
UbGFP stabilizer: -3.9%; Epigenetic mod: 0.2%; HBB splice mod: 0.8%

How did O=C(CC(c1ccco1)S(=O)(=O)c1ccccc1)c1ccc(F)cc1 (configuration not stated) do in these assays?
Epigenetic mod: 3.16µM*

What do the screens show for `N#Cc1ccc(NC(=O)c2cc3cc4c5c(c3oc2=N)CCCN5CCC4)cc1`?
UbGFP stabilizer: 14.6%; Epigenetic mod: 10µM*; HBB splice mod: 0.2%

What do the screens show for `C=C(CO)[C@H]1Cc2c(ccc3c2O[C@H]2COc4cc(OC)c(OC)cc4[C@@H]2C3=O)O1`?
UbGFP stabilizer: 1.6%; Epigenetic mod: -4.7%[9.22 µM]

Results for O=c1cc(-c2ccccc2)oc2cc(O[C@H]3O[C@H](CO)[C@@H](O)[C@H](O)[C@@H]3O)c(O)c(O)c12 ?
UbGFP stabilizer: -2.6%; Epigenetic mod: -2.3%[9.22 µM]

How did NC(=O)c1ncn([C@@H]2O[C@@H](CO)[C@@H](O)[C@H]2O)n1 do in these assays?
UbGFP stabilizer: -3.3%; Epigenetic mod: -1.1%; HBB splice mod: 0.5%

What do the screens show for `Cc1cccnc1NCc1ccc(O)c2ncccc12`?
UbGFP stabilizer: 2.0%; Epigenetic mod: 10µM*

What do the screens show for `Nc1nc(Cl)nc2c1ncn2[C@@H]1O[C@@H](COP(=O)(O)OP(=O)(O)OP(=O)(O)O)[C@@H](O)[C@H]1O`?
UbGFP stabilizer: 4.9%; Epigenetic mod: -1.2%; HBB splice mod: 2.2%

Results for CC(C)c1cc(=O)oc2c3c4c(cc12)CCCN4CCC3 ?
UbGFP stabilizer: 3.7%; Epigenetic mod: 2.8%; HBB splice mod: -0.5%[9.22 µM]

Results for CO[C@@H]1/C=C\O[C@]2(C)Oc3c(C)c(O)c4c(O)c(c(/C=N\N5CCN(C)CC5)c(O)c4c3C2=O)NC(=O)/C(C)=C\C=C/[C@H](C)[C@H](O)[C@H](C)[C@H](O)[C@H](C)[C@H](OC(C)=O)[C@@H]1C ?
UbGFP stabilizer: -3.9%; Epigenetic mod: -2.5%[9.22 µM]

Results for Nc1ncn([C@@H]2O[C@@H](CO)[C@@H](O)[C@H]2O)c(=O)n1 ?
UbGFP stabilizer: -3.0%; Epigenetic mod: -1.1%; HBB splice mod: 0.7%

What do the screens show for `O=c1[nH]c2[nH]c(=S)[nH]c(=S)c2[nH]1`?
UbGFP stabilizer: 4.3%[9.17 µM]; Epigenetic mod: 0.1%[9.22 µM]; HBB splice mod: -3.2%[9.22 µM]

What do the screens show for `C=C1CC[C@H]2C(C)(C)[C@H](O)CC[C@]2(C)[C@@H]1COc1ccc2ccc(=O)oc2c1`?
UbGFP stabilizer: 1.6%; Epigenetic mod: -2.3%[9.22 µM]

What do the screens show for `Cc1cc(C)n(-c2cc(-n3nc(C)cc3C)ncn2)n1`?
UbGFP stabilizer: inconclusive; Epigenetic mod: -1.5%; HBB splice mod: 2.8%[0.0738 µM]

How did Cc1cc(C)n(-c2nc(NC(C)C)nc(NC(C)C)n2)n1 do in these assays?
UbGFP stabilizer: -2.8%; Epigenetic mod: 6.31µM*

How did CCNc1nc(NCC)nc(-n2nc(C)cc2C)n1 do in these assays?
UbGFP stabilizer: 9.4%; Epigenetic mod: inconclusive; HBB splice mod: 0.1%

What do the screens show for `CC(=O)[C@@]1(O)Cc2c(O)c3c(c(O)c2[C@H](O[C@H]2C[C@H](N)[C@H](O)[C@H](C)O2)C1)C(=O)c1ccccc1C3=O`?
UbGFP stabilizer: -11.3%; Epigenetic mod: 12.6µM*; HBB splice mod: 12.6µM*

Results for C=C1CC[C@@H]2O[C@]2(C)CC[C@@H]2[C@H]1CC2(C)C ?
UbGFP stabilizer: -2.1%; Epigenetic mod: 9.2%[9.22 µM]

Results for COc1ccc([C@@H]2CC(=O)c3c(O)cc(O[C@@H]4O[C@@H](CO[C@@H]5O[C@@H](C)[C@@H](O)[C@@H](O)[C@H]5O)[C@@H](O)[C@@H](O)[C@H]4O)cc3O2)cc1O ?
UbGFP stabilizer: -3.9%; Epigenetic mod: -2.3%[9.22 µM]

How did COc1ccccc1Cn1c(-c2ccco2)nc2nc3ccccc3nc21 do in these assays?
UbGFP stabilizer: -1.9%; Epigenetic mod: 12.6µM*; HBB splice mod: 2.0%[57.5 µM]

How did CC1=CC(=O)c2ccccc2C1=O do in these assays?
UbGFP stabilizer: -6.4%[20.5 µM]; Epigenetic mod: 0.5%[20.6 µM]; HBB splice mod: 12.6µM*

Results for CN[C@@H]1[C@H](O)[C@H](NC)[C@@H]2O[C@]3(O)C(=O)C[C@@H](C)O[C@H]3O[C@@H]2[C@H]1O ?
UbGFP stabilizer: 7.7%; Epigenetic mod: -4.7%[9.22 µM]

Results for CC(=O)OCC1OC(C#CCC2CCCCC2)C=CC1OC(C)=O (configuration not stated) ?
HBB splice mod: 1.5%[9.22 µM]
